Hits are enriched below; roughly 1.2% of the tested compounds scored in any of these assays.
Avidin fluor: compound fluoresces at 488/530 nm on avidin beads. compound fluorescence 488/530 nm, flow cytometry; hits give high values. fluorescence (KMESF) at 10 µM. 220,000 tested, 0.38% active. AID 1775; in the data active means fluorescence above about 47
RGS16-Gao HTS: RGS16-Galphao interaction regulator (human); binding response (% of control), % at 10 µM; O15492+P09471; bead-based flow cytometry RGS16-Galphao binding, fluorescence; actives lie on both sides; 220,000 tested, 0.38% active;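 further: Galphao activated by GDP with aluminum fluoride before binding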
Target sequence (O15492 whole entry, looked up): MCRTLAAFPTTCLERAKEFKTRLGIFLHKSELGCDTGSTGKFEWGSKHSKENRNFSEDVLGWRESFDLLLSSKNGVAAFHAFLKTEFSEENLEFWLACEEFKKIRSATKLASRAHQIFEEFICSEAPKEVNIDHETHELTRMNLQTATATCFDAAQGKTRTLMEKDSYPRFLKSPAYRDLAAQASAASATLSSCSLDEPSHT
Target sequence (P09471 whole entry, looked up): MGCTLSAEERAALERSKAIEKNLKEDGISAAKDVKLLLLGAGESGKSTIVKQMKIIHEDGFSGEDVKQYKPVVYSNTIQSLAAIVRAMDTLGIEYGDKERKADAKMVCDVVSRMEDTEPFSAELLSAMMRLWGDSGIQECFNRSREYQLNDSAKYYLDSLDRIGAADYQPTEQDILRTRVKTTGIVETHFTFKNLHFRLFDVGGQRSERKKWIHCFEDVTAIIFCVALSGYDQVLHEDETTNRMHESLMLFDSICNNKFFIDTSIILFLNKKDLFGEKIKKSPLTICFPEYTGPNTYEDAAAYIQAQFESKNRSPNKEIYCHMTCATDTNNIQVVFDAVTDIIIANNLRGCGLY
RGS4-Gao reg: modulates binding of RGS4 to human Galphao; binding response (% of control), % at 10 µM; 220,000 tested, 0.33% active; AID 1415; Multiplexed bead flow cytometry; actives lie on both sides; P09471; in the data active means binding response below about 49% or above about 150%; inactive means in between;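 further: fluorescent Galphao activated with aluminum fluoride binding bead-coupled RGS4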
RGS7-Gao: human RGS7-Galphao interaction regulation; P09471; Multiplexed bead flow cytometry, RGS7-Galphao binding; actives lie on both sides; binding response (% of control), % at 10 µM; 220,000 tested, 0.35% active; AID 1439; in the data active means binding response below about 49% or above about 150%; inconclusive means no clear call, values can overlap the other calls; inactive means in between;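 further: fluorescent Galphao held in activated GDP-AlF4 state binding bead-coupled RGS7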
GSH bead fluor: compound fluoresces at 488/530 nm on GSH beads | GSH beads flow cytometry, compound fluorescence 488/530 nm; hits give high values | fluorescence (KMESF) at 10 µM | 190,000 tested, 0.25% active | AID 1776; in the data active means fluorescence above about 89;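 further: glutathione beads carrying GST-tagged Bcl family fusion proteins plus one bare bead set; values are compound well signal with DMSO vehicle wells as background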
RGS8-Gao reg: human RGS8-Galphao interaction regulation. AID 1423. response (percent of control binding), % at 10 µM. multiplexed bead flow cytometry, RGS8-Galphao binding; actives lie on both sides. 220,000 tested, 0.34% active. P09471; in the data active means response below about 60% or above about 140%; inactive means in between;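 further: Galphao activated as the GDP aluminium fluoride complex binding bead-coupled RGS8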
RGS4-Gao HTS: RGS4-Galphao interaction regulator (human) | shares compounds with RGS16-Gao HTS | multiplexed bead flow cytometry, RGS–Galpha-o binding | RGS4–Galpha-o binding response, % at 10 µM | 1,600 tested, 99% active;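 further: fluorescently labeled Galpha-o bound to GDP with aluminium fluoride binding biotinylated RGS beads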
Avidin counter: biotin-avidin bead binding disruption counter-screen. streptavidin beads, fluorescein-biotin binding, flow cytometry. shares compounds with RGS16-Gao HTS. 1,700 tested, under 10 active. inhibition, % at 10 µM;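 active means inhibition above 50%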;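 further: median green fluorescence of gated singlet beads compared with DMSO control wells; 0% = DMSO wells and 100% = complete loss of bead fluorescence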
RGS8-Gao single: confirmation of regulators of human RGS8-Galphao interaction; shares compounds with RGS16-Gao HTS; bead-based flow cytometry RGS8-Galphao binding, fluorescence; actives lie on both sides; binding response (% of control), % at 10 µM; 1,700 tested, 3% active; in the data active means binding response below about 72% or above about 130%; inactive means in between;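 further: Galphao activated as GDP AlF4 complex before binding bead RGS8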
RGS7-Gao single: confirmation of regulators of human RGS7-Galphao interaction; AID 1837; shares compounds with RGS16-Gao HTS; response (percent of control binding), % at 10 µM; 1,700 tested, 7.8% active; bead-based flow cytometry RGS7-Galphao binding; actives lie on both sides; in the data active means response below about 75% or above about 130%; inactive means in between;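 further: fluorescent Galphao activated with GDP and aluminum fluoride binding bead-coupled RGS7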
RGS16-Gao conf: RGS16-Galphao interaction regulation, single point confirmation | shares compounds with RGS16-Gao HTS | bead-based flow cytometry, RGS16-Galphao binding; actives lie on both sides | 1,700 tested, 4% active | response (% of control binding), % at 10 µM; in the data active means response below about 74% or above about 130%; inactive means in between;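 further: Galphao activated as the GDP aluminium fluoride complex binding bead-coupled RGS16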
RGS4-Gao confirm: confirmation of regulators of human RGS4-Galphao interaction | 1,700 tested, 4% active | AID 1840 | binding response (% of control), % at 10 µM | RGS4-Galphao binding, multiplexed bead flow cytometry; actives lie on both sides | shares compounds with RGS16-Gao HTS; in the data active means binding response below about 74% or above about 130%; inactive means in between
RGS19-Gao single: RGS19-Galphao interaction regulation, single point confirmation; 1,700 tested, 5% active; response (percent of control binding), % at 10 µM; bead-based flow cytometry RGS19-Galphao binding; actives lie on both sides; shares compounds with RGS16-Gao HTS; AID 1841; in the data active means response below about 50% or above about 160%; inactive means in between;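 further: 100% = no compound control and 0% = blank background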
The depositor's hits bear a star; i = inactive; ? = inconclusive; . = no result given; [ ] = another dose, or the depositor's remark. Unless noted, how the calls were made is not given here.

SMILES	Avidin fluor	RGS16-Gao HTS	RGS4-Gao reg	RGS7-Gao	GSH bead fluor	RGS8-Gao reg	RGS4-Gao HTS	Avidin counter	RGS8-Gao single	RGS7-Gao single	RGS16-Gao conf	RGS4-Gao confirm	RGS19-Gao single
CCCS(=O)(=O)N1CCCC(C(=O)NCCCN2CCN(c3cccc(Cl)c3)CC2)C1 (centres undefined)	150*	668	295*[activator]	234*[activator]	29	146*[activator]	.	1	97	92	90	92	59
COc1ccccc1NC(=O)CCSc1nc(C)cc(C)n1	8	80	99	95	13	92	.	.	.	.	.	.	.
CCCN1CN(c2ccccc2)C(=S)N(c2ccccc2)C1	3	169	195*[activator]	?	.	136	.	0	101	99	100	100	104
O=C(O)CC1COc2ccccc2N1C(=O)c1ccccc1Cl (centres undefined)	10	97	94	91	27	94	.	.	.	.	.	.	.
O=C1NC(=Nc2ccccc2)CS1	7	98	98	?	.	98	.	.	.	.	.	.	.
CC1(C)Cc2nc(NC3CCCCC3)c(C#N)cc2CO1	8	96	99	101	16	97	.	.	.	.	.	.	.
Nc1n[nH]c(N)c1N=Nc1ccccc1	11	108	102	99	23	100	.	.	.	.	.	.	.
COc1ccc([N+](=O)[O-])cc1NC(=O)/C=C/C(=O)O	2	13*	91	92	10	66	91*	i	103	101	107	102	118
COC(=O)c1ccccc1N(C)S(=O)(=O)c1cc2c(cc1C)OCC(=O)N2	9	94	97	98	11	98	.	.	.	.	.	.	.
O=C(Nc1cccc(S(=O)(=O)N2CCCCC2)c1)c1ccc(S(=O)(=O)C(F)F)cc1	9	102	100	101	19	100	.	.	.	.	.	.	.
O=[N+]([O-])c1cccc(/C=N/n2c(COc3ccccc3)n[nH]c2=S)c1	7	272*[activator]	118	117	17	140	118*	-2	93	88	85	89	75
CCC(C)(C)c1nnc(NC(=O)c2cccc([N+](=O)[O-])c2)s1	2	20*	89	89	12	75	89*	2	103	105	109	107	92
C=CCOC(=O)C(=O)/C=C/c1c(C)n(C)n(-c2ccccc2)c1=O	5	132	150*[activator]	154*[activator]	20	107	.	0	102	106	104	105	99
CC(=O)NC(=S)Nc1ccc(S(=O)(=O)Nc2nc(C)cc(C)n2)cc1	8	97	97	100	18	98	.	.	.	.	.	.	.
CC(=O)N(C1=C(Cl)C(=O)c2ccccc2C1=O)C1CCCCC1	2	3.0*	87	?	.	54*	87*	.	.	.	.	.	.
O=C(NC(=S)Nc1ccccc1)c1cncc(C#Cc2ccccc2)c1	9	102	101	?	.	102	.	.	.	.	.	.	.
